From PubChem BioAssay AID1117319 (Southern Research Institute, 2015)
Several values for one entry are separate records, joined by “and”; a condition that tells them apart may be missing. Equal values may be shown once. Out of some 260,000 compounds screened, about 1,500 (0.58%) were called active. Roughly 5% stayed inconclusive and do not appear here. Only a sample is shown. Potency and affinity values are given separately. Unmarked numbers belong to inactive results.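 Rule for the calls: active = inhibition above a set limit at one or more doses, reproduced on every date tested; inconclusive = results disagree between test dates, or hit never tested in dose response; inactive = the rest.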

Target: Virion infectivity factor (Human immunodeficiency virus type 1 group M subtype B (isolate BH10)) + Virion infectivity factor (Human immunodeficiency virus type 1 group M subtype B (isolate BRU/LAI)) + Virion infectivity factor (Human immunodeficiency virus type 1 group M subtype B (isolate PCV12)) + Virion infectivity factor (Human immunodeficiency virus type 1 group M subtype B (isolate HXB2)) + DNA dC->dU-editing enzyme APOBEC-3G (Homo sapiens) (UniProt P69720+P69721+P69722+P69723+Q9HC16)
Assay: HIV-1 Vif–A3G interaction blockers – biochemical, TR-FRET, GST-Vif 1-94, biotin-A3G peptide, dose response retest, primary screen (AID 1117319);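 note: Vif residues 1-94 fused to GST binding biotinylated APOBEC3G peptide 110-148; 0% = full assay without inhibitor and 100% = GST in place of GST-Vif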
Settings: TR-FRET GST-Vif / biotin-A3G peptide binding; stronger effect = higher value

| Compound | inhibition |
| --- | --- |
| Oc1[nH]c2ccccc2c1N=Nc1ccc(F)cc1 | -2.74% |
| Oc1ccc2ccccc2c1N=Nc1ccc(F)cc1 | 7.15% and 5.32% |
| CCOC(=O)CC(NC(=O)c1cccs1)c1ccc(C)cc1 (stereo not drawn) | -0.96% |
| CCCCOc1ccccc1C1NC(=O)CCC1[N+](=O)[O-] (stereo not drawn) | -4.07% |
| COc1ccccc1/C=C/C=N/NC(=O)Cc1cccs1 | -10.6% |
| O=C(Cc1cccs1)N/N=C/C=C/c1ccccc1 | 4.16% |
| O=C(CNC(=O)c1cccs1)N/N=C/c1ccco1 | 10.8% |
| O=C(N/N=C/C=C\c1ccco1)c1cccs1 | 2.49% |
| O=C(c1ccncc1)N1N=C(C2CC2)CC1(O)C(F)(F)F (stereo not drawn) | -2.38% |
| CCOC(=O)c1c(C)oc(=O)c(CC)c1O | -0.93% |
| Cc1ccc(S(=O)(=O)N2C[C@H]3C(=O)C[C@@H](c4ccc(Cl)cc4)N(S(=O)(=O)c4ccccc4C)[C@H]3C[C@H]2c2ccccc2)cc1 | -0.22% |
| O=C(CSCc1c(Cl)cccc1Cl)NN=C1CCCC1 | 15.1% |
| CCOC(=O)C1CCCN(c2c(NCC3CCCN3CC)c(=O)c2=O)C1 (stereo not drawn) | 1.77% |
| CC(=O)N1Cc2ccccc2CC1C(=O)NCc1ccccc1F (stereo not drawn) | 0.3% |
| O=C(NCCO)c1ccc(Cl)c(Cl)c1 | -3.78% |
| O=C(NC1CCCCC1)c1cc(-c2ccco2)on1 | 2.76% |
| CCc1nc2ccc(C(=O)NCc3ccco3)cc2nc1CC | 3.69% |
| O=C(O)c1ccc2nc(-c3ccco3)c(-c3ccco3)nc2c1 | -0.3% |
| CCCNC(=O)c1ccc2nc(-c3ccccc3)c(-c3ccccc3)nc2c1 | -1.93% |
| C=CCNC(=O)c1ccc2nc(-c3ccccc3)c(-c3ccccc3)nc2c1 | -4.35% |
| CCOCCCNC(=O)c1ccc2nc(-c3ccc(OC)c(OC)c3)c(-c3ccc(OC)c(OC)c3)nc2c1 | -0.07% |
| CCc1nc2ccc(C(=O)NCCc3ccco3)cc2nc1CC | 9.44% |
| CC(=O)Nc1ccccc1S(=O)(=O)CC1CC1(Cl)Cl (stereo not drawn) | 4.64% |
| CC(=O)Nc1cccc(N(C)C)c1 | 6.55% |
| Cc1cc(NS(C)(=O)=O)c(=O)n(Cc2cccc(C(F)(F)F)c2)c1 | 0.67% |
| CSCC(=O)N1CCCC(CNC(=O)c2ccccc2Cl)C1 (stereo not drawn) | -7.52% |
| COc1ccc(OCCSc2ncccn2)cc1 | -7.11% |
| COC(=O)c1nc(NC(=O)c2ccc(Br)cc2)n[nH]1 | 23.4% |
